Rows were chosen to be rich in hits. Some 3.8% of all compounds tested hit in one or more screens of this group.
tim10-1 inh: growth inhibitors of tim10-1 mutant yeast. 330,000 compounds, 2.2% hits. AID 463190. inhibition, % at 20 µM. S. cerevisiae tim10-1 ts strain growth, BacTiter-Glo, 24 h;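 active = inhibition of at least 40%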;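 note: mutant grown at 25 °C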
PfHsp90 set2: growth inhibition of yeast expressing Plasmodium Hsp90 | S. cerevisiae expressing PfHsp90, BacTiter-Glo ATP, 48 h; yeast lacking PDR1 and PDR3 efflux regulators | inhibition, % at 9.4 µM | 310,000 compounds, 0.32% hits | AID 504621;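 active = every replicate shows inhibition above about 80%, whatever the replicate mean, limit read from the data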
tim23-1 inh: inhibits growth of tim23-1 mutant yeast; S. cerevisiae tim23-1 growth, BacTiter-Glo luminescence, 24 h; inhibition, % at 20 µM; 330,000 compounds, 1.3% hits; AID 463212;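 active = growth inhibition of the mutant yeast at or above 50%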;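 note: temperature-sensitive mutant grown at 25 °C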
B2AR ag: human beta-2 adrenergic receptor agonism by FAP; AID 504454; P07550; 340,000 compounds, 0.43% hits; response, % (concentration not given with the values); Am2.2-beta2AR cells, FAP receptor internalization, flow cytometry;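 active = response above a set limit, near 3 SD of response in nonfluorescent compounds, cut at about 42% in these data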
Target sequence (P07550 whole entry, looked up): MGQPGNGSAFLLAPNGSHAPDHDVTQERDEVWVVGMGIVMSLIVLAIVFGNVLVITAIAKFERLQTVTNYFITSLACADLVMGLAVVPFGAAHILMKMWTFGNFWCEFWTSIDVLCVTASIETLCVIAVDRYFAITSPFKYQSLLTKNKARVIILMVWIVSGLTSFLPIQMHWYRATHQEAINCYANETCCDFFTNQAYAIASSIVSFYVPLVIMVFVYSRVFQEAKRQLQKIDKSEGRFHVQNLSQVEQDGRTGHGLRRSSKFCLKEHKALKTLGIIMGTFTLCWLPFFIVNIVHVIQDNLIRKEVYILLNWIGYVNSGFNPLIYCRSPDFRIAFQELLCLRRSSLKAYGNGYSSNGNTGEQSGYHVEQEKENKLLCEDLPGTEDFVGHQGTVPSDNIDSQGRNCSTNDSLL
TIM10 inh: inhibits growth of TIM10 yeast strain; S. cerevisiae TIM10 strain growth, BacTiter-Glo luminescence, 24 h; AID 463195; inhibition, % at 10 µM; 330,000 compounds, 1.4% hits;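 active = inhibition of 40% or more at the single tested concentration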;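 note: wild-type TIM10 isogenic control strain grown at permissive 25 °C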
tim10-1 confirm: confirmation of tim10-1 mutant yeast growth inhibitors; shares compounds with tim10-1 inh; S. cerevisiae tim10-1 ts strain growth, BacTiter-Glo, 24 h; inhibition, % at 20 µM; 7,400 compounds, 56% hits; AID 463213;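 active = inhibition of yeast growth at or above a set limit in either of two repeat tests at 20 µM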;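 note: tim10-1 mutant grown at permissive 25 °C to find synthetic lethal compounds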
Of the large screens only hits and unclear results are named; the others gave an inactive call (follow-up assays come after a bar, where shown).

COc1ccc(/C=C2\CCC/C(=C\c3ccc(OC)c(OC)c3OC)C2=O)c(OC)c1OC	tim10-1 inh 41 | tim10-1 confirm inactive
Cc1cccc(C(=O)CC(=O)c2cc(Cl)ccc2O)c1	tim10-1 inh 47.3 | tim10-1 confirm 63.0
O=C(Nc1ccc(F)cc1F)c1cc(Cl)sc1Cl	none
Cc1cc(C)c(C)c(S(=O)(=O)NCCCn2ccnc2)c1C	none
CC(C)CC(=O)N1CC=CC[C@@H](c2ccc(Cl)cc2)N(Cc2ccc(Cl)cc2)C(=O)[C@@H]1Cc1ccccc1	none (no result: tim10-1 inh, tim23-1 inh, TIM10 inh)
Cc1cc(NC(=O)c2cccs2)n(-c2nc3ccccc3[nH]2)n1	none
COCCCN1C(=O)/C(=C\c2ccc3c(c2)OCO3)C(C(=O)OC)=C1C	none
CSCCC(NC(=O)c1ccco1)C(=O)NCCc1ccc(Cl)cc1 (stereo not given)	none
O=S(=O)(c1ccc(Br)c2nsnc12)N1CCOCC1	none
CCc1cccc(NS(=O)(=O)c2ccc(-n3cccn3)cc2)c1	tim10-1 inh 50.4 (no result: B2AR ag) | tim10-1 confirm inactive
Cc1cc(C)cc(NC(=O)c2ccc(Cn3nc(C)c(Cl)c3C)o2)c1	tim10-1 inh 40.7 | tim10-1 confirm 30.1
CC(OC(=O)C1=Cc2ccccc2OC1)C(=O)NCC1CCCO1 (stereo not given)	none (no result: tim10-1 inh, tim23-1 inh, TIM10 inh)
COc1ccc2sc(-c3ccc(SC)cc3)c(/C=C/c3ccc(OC)c(OC)c3)c2c1	none (no result: PfHsp90 set2)
Cc1[nH]c2ccccc2c1/C=N/NC(=S)NC(C)C	none (no result: PfHsp90 set2)
COc1cccc(NC(=S)N2CCN(S(C)(=O)=O)CC2)c1	none
Clc1cccc(/C=N\Nc2nccs2)c1	tim10-1 inh 47.6 | tim10-1 confirm inactive
Cc1ccccc1C(=O)Nc1ccccc1C(=O)NCc1ccccc1	tim10-1 inh 43 | tim10-1 confirm 36
CCC(C)c1ccc(NC(=O)Nc2cccnc2)cc1 (stereo not given)	tim10-1 inh 43.3 | tim10-1 confirm 33.5
CCCc1nnc(NC(=O)C2CCN(C(=O)C3CC(=O)N(c4ccc(C)cc4)C3)CC2)s1 (stereo not given)	none
COc1ccc(C2C(C#N)=C(N)Oc3cccc(O)c32)cc1 (stereo not given)	none
Cc1ccc(-c2noc(CNC(=O)COc3ccccc3C)n2)cc1	none
COC(=O)c1cccc(S(=O)(=O)N(Cc2ccco2)Cc2cc3ccc(OC)cc3[nH]c2=O)c1	none (no result: PfHsp90 set2)
O=C1NCCc2c1[nH]c1c(Cl)ccc(Cl)c21	tim10-1 inh 42 | tim10-1 confirm 36
NNC(=O)c1cccc(COc2ccc3c(c2)CCC3)c1	tim10-1 inh 46.9 | tim10-1 confirm inactive
CCCn1c(NC(=O)c2ccc(Cl)c(S(=O)(=O)N3CCCC3)c2)nc2ccccc21	tim10-1 inh 44 | tim10-1 confirm 31
N#Cc1c(-c2ccccc2)cc(C2CC2)nc1N	tim10-1 inh 41.8 | tim10-1 confirm inactive
N/C(=N\OC(=O)c1ccc(Cl)cc1)c1cccnc1	tim10-1 inh 65.1 | tim10-1 confirm 61.8
Cc1ccc(-c2nc(NCc3cccnc3)c3ccccc3n2)cc1	tim10-1 inh 46 | tim10-1 confirm inactive
CCCCc1ccc(S(=O)(=O)N2CCN(C(=O)c3ccco3)CC2)cc1	tim10-1 inh 52 | tim10-1 confirm 32
CCCOc1cccc(-c2cc(-c3n[nH]c(=S)n3CC)c3ccccc3n2)c1	tim10-1 inh 43.4 | tim10-1 confirm 32.2
CCOC(=O)c1sc2nc(C)nc(SC(C)C(=O)NC3CC3)c2c1C (stereo not given)	none
Cc1c2c(nc3ccccc13)CCC(C(C)(C)C)C2 (stereo not given)	tim10-1 inh 42 | tim10-1 confirm inactive
CCOc1ccc(C(=O)Nc2sc3c(c2C(=O)OC)CC(C)(C)NC3(C)C)cc1	none
CC(=O)Nc1nc(-c2ccccc2)c(-c2ccccc2)o1	none
CN(C)CC(=O)Nc1nc(-c2ccccc2)cs1	none
Cc1cc(C)n(C(=O)/C(C#N)=N\Nc2ccccc2[N+](=O)[O-])n1	none
O=C(Nc1ccc2c(c1)nc1n2CCN(C2CCCCC2)C1)c1ccco1	none (no result: tim10-1 inh, tim23-1 inh, TIM10 inh)
Cc1cc(-c2nnc3n2N=C(c2ccc(-c4ccccc4)cc2)CS3)n[nH]1	none
CC(/C=N/Nc1nc(C)cc(C)n1)=C\c1ccc(C(C)C)cc1	tim10-1 inh 46 | tim10-1 confirm 35

Screens (PubChem BioAssay)
